Screening data from PubChem.
BJeLR lethal: BJeLR cell viability loss. BJeLR (HRASV12) viability, CellTiter-Glo ATP luminescence, 48 h. inhibition, % (no concentration beside the values). 300,000 compounds, 0.17% hits. AID 1554; in the data active = inhibition above about 50%
RecA intein inh: blocks M. tuberculosis RecA intein splicing; 290,000 compounds, 0.75% hits; AID 2221; cell-free RecA intein splicing, fluorescence; P9WHJ3; inhibition, % (no concentration beside the values); in the data active = inhibition above about 30%
PrPC TRFRET: cell surface PrPC inhibition, primary TR-FRET screen. inhibition, % at 13.8 µM. 370,000 compounds, 0.43% hits. AID 720596. TR-FRET read-out. P04156; in the data active = inhibition above about 24%
FBA Mtb inh: Mtb fructose-bisphosphate aldolase inhibition | purified M. tuberculosis FBA, fluorescence read-out | inhibition, % at 1 µM | 360,000 compounds, 2.3% hits | AID 588726
Target sequence (P9WQA3 whole entry, looked up): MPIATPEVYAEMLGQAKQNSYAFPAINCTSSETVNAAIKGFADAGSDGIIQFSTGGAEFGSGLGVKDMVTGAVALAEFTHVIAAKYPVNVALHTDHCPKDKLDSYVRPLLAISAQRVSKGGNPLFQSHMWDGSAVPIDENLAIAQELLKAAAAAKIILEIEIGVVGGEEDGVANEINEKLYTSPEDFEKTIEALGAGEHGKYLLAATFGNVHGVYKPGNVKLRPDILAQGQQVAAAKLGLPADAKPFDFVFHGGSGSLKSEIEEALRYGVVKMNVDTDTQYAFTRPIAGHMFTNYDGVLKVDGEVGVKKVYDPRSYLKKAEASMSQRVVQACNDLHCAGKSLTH
GDH-TPI counter-1: counter-screen for M. tuberculosis FBA inhibitors: GDH-TPI coupled enzymes; GDH-TPI coupled enzyme counterscreen, NADH absorbance; inhibition, % at 4.8 µM; 360,000 compounds, 1.2% hits; AID 588335; in the data active = inhibition above about 30%
Mtb FBA inh conf: confirmation of M. tuberculosis fructose-bisphosphate aldolase inhibitors; inhibition, % at 1 µM; purified M. tuberculosis FBA, fluorescence read-out; AID 651616; shares compounds with FBA Mtb inh; 5,600 compounds, 78% hits
GDH-TPI counter-2: inhibits GDH-TPI coupling enzymes, flagging Mtb FBA hits. AID 652141. shares compounds with FBA Mtb inh. 5,600 compounds, 81% hits. inhibition, % at 1 µM. GDH-TPI coupled enzyme counterscreen, fluorescence; in the data active = inhibition above about 10%
Of the large screens only hits and unclear results are named; the others gave an inactive call (follow-up assays come after a bar, where shown). In the library only some 4.2% were active in any assay of this set; here they are far more common. Rule as the data show it, unless noted: active = inhibition above about 27%; inactive = the rest.

CCC(C)NC(=O)c1cc(-c2cccs2)nc2ccccc12 (stereo not given)	FBA Mtb inh 94.5 | Mtb FBA inh conf 101.5 | GDH-TPI counter-2 91.8
Cc1cccc(C2=NN(c3ccccc3)[C@H](CO)[C@H]2c2ccc(F)cc2)c1	FBA Mtb inh 63 (no result: BJeLR lethal, RecA intein inh) | Mtb FBA inh conf 91 | GDH-TPI counter-2 61
O=C(O)c1cc(O)ccc1O	FBA Mtb inh 87 (no result: BJeLR lethal, RecA intein inh) | Mtb FBA inh conf inactive | GDH-TPI counter-2 inactive
C[C@@H]1ON(C)[C@H]2C[C@H]3c4[nH]c5c(-c6ccccc6F)cccc5c4CCN3C[C@@H]12	none (no result: BJeLR lethal, RecA intein inh, FBA Mtb inh, GDH-TPI counter-1)
CCCCn1c(N)c(C(=O)NCCN2CCOCC2)c2nc3ccccc3nc21	FBA Mtb inh 80 | Mtb FBA inh conf active | GDH-TPI counter-2 active
Nc1c(C(=O)NCCN2CCOCC2)c2nc3ccccc3nc2n1Cc1ccccc1	FBA Mtb inh 90.7 | Mtb FBA inh conf inactive | GDH-TPI counter-2 inactive
COC(=O)[C@H]1C[C@@]2(N3CCCC3)c3ccccc3N[C@H]2N1S(C)(=O)=O	none (no result: BJeLR lethal, RecA intein inh, FBA Mtb inh, GDH-TPI counter-1)
OCc1ccccc1-c1nc(NCC2CC2)nc2ccsc12	FBA Mtb inh 72 (no result: BJeLR lethal, RecA intein inh) | Mtb FBA inh conf 63 | GDH-TPI counter-2 55
Cc1ccc(-c2csc(NC(=O)CN3CC(C)OC(C)C3)n2)cc1 (stereo not given)	FBA Mtb inh 42 | Mtb FBA inh conf 88 | GDH-TPI counter-2 67
COc1ccc(-c2oc3ncnc(NCCN4CCOCC4)c3c2-c2ccc(OC)cc2)cc1	none (no result: PrPC TRFRET)
CC1CCN(c2nc3c(cc2C#N)COC(C)(C)C3)CC1	FBA Mtb inh 40 | Mtb FBA inh conf 91 | GDH-TPI counter-2 63
O=C(Cn1c(=O)oc2ccccc21)N1CCN(c2ccc(N3CCOCC3)nn2)CC1	FBA Mtb inh 28 | Mtb FBA inh conf 132 | GDH-TPI counter-2 80
CC(Oc1ccc2ccc(=O)oc2c1)C(=O)NCCN1CCOCC1 (stereo not given)	FBA Mtb inh 28 | Mtb FBA inh conf 151 | GDH-TPI counter-2 110
COc1ccc(/C=N/NC(=S)N[C@H]2CC3CCC2C3)cc1 (stereo not given in full)	none
CC(C)(C)c1ccc(C2C(C#N)=C(N)Oc3n[nH]c(-c4cccnc4)c32)cc1 (stereo not given)	none
COc1ccc(-c2cn3cc(C)ccc3n2)cc1Br	FBA Mtb inh 30.0 | Mtb FBA inh conf 130.0 | GDH-TPI counter-2 109.3
COc1ccc(-c2nc3ccccn3c2NC2CCCCC2)cc1SC1CCCCC1	FBA Mtb inh 44 | Mtb FBA inh conf 132 | GDH-TPI counter-2 115
COc1ccc(-c2nn(-c3ccccc3)cc2N)cc1	FBA Mtb inh 93 | Mtb FBA inh conf active | GDH-TPI counter-2 active
CN1CCN(C(=O)/C(=C/c2cn(S(=O)(=O)N(C)C)c3ccccc23)NC(=O)c2ccccc2Cl)CC1	none
Cc1cc2c(c(N)n1)c(=O)oc1ccccc12	FBA Mtb inh 40 | Mtb FBA inh conf inactive | GDH-TPI counter-2 inactive
CCCCNC(=O)C1(C(=O)c2ccc(OC)cc2)CC(c2ccccc2C(F)(F)F)=NO1 (stereo not given)	none (no result: BJeLR lethal, RecA intein inh, FBA Mtb inh, GDH-TPI counter-1)
O=C(c1ccc2c3c(cccc13)CC2)C1CCCN(Cc2ccncc2)C1 (stereo not given)	none
CCCC(=O)Nc1nc2ccc(OC)cc2s1	none
Cc1nccc2c1[nH]c1ccccc12	FBA Mtb inh 94.4 | Mtb FBA inh conf inactive | GDH-TPI counter-2 inactive
CN(C)[C@H]1CCN(c2ccc3c(c2)O[C@H]2CCN(C2)S3(=O)=O)C1	none (no result: BJeLR lethal, RecA intein inh, FBA Mtb inh, GDH-TPI counter-1)
CCCc1cc(=O)oc2cc(C)cc(OC(C)C(=O)NCc3ccccn3)c12 (stereo not given)	FBA Mtb inh 65 | Mtb FBA inh conf active | GDH-TPI counter-2 active
Cc1ccc(C(=O)/C=C/Nc2ccccc2C(N)=O)o1	FBA Mtb inh 32 | Mtb FBA inh conf 42 | GDH-TPI counter-2 24
COC(=O)C1CN(Cc2cn(Cc3ccc(OC)cc3)nn2)CCS(=O)(=O)N1Cc1ccc(F)cc1 (stereo not given)	none (no result: BJeLR lethal, RecA intein inh, FBA Mtb inh, GDH-TPI counter-1)
Cc1cc(NC(=O)c2cc(-c3ccc(C)s3)nc3ccccc23)no1	FBA Mtb inh 28.9 | Mtb FBA inh conf active | GDH-TPI counter-2 179.5
O=C1c2cnc3nc(SCc4cccc(Cl)c4)nn3c2CC2c3ccccc3CCN12 (stereo not given)	none
CC(Oc1ccccc1)C(=O)N1CCN(c2ccc(N3CCCCCC3)nn2)CC1 (stereo not given)	none
Nn1c(SCC(=O)NC2CCCCC2)nnc1-c1cc(-c2ccc(Cl)cc2)n[nH]1	none (no result: BJeLR lethal, RecA intein inh, FBA Mtb inh, GDH-TPI counter-1)
O=C(N=Nc1c(O)[nH]c2c(Cl)cc(Cl)cc12)c1ccccc1O	none (no result: BJeLR lethal, RecA intein inh, FBA Mtb inh, GDH-TPI counter-1)
COC(=O)C1CN(CC(C)C)CCS(=O)(=O)N1Cc1ccc(Cl)cc1 (stereo not given)	none (no result: BJeLR lethal, RecA intein inh, FBA Mtb inh, GDH-TPI counter-1)
Cc1onc(-c2ccccc2Cl)c1C(N)=O	none
C=CCNc1nc2ccccc2nc1NS(=O)(=O)c1cccs1	none
CCn1cc(C(=O)NC(C)C)c(=O)c2cc(F)c(N3CCN(C(=O)c4ccco4)CC3)cc21	FBA Mtb inh 54.8 | Mtb FBA inh conf 99.6 | GDH-TPI counter-2 69.7
CC(C)(C)N1Cc2nnn(CC3CCCCC3)c2-c2ccccc2S1(=O)=O	none (no result: BJeLR lethal, RecA intein inh, FBA Mtb inh, GDH-TPI counter-1)
O=c1c2ccccc2nc2c3ccccc3c(NCc3ccccn3)nn12	FBA Mtb inh 79 (no result: BJeLR lethal) | Mtb FBA inh conf active | GDH-TPI counter-2 180
c1ccc2c(c1)[nH]c1cnccc12	FBA Mtb inh 37.0 | Mtb FBA inh conf 32.0 | GDH-TPI counter-2 40.9
CC(C)N1CCCCC(NC(=O)c2c(F)cccc2F)C1=O (stereo not given)	none (no result: BJeLR lethal, RecA intein inh, FBA Mtb inh, GDH-TPI counter-1)
C[C@]12Cc3ccccc3C1CC1=N[C@@H](c3ccc(C(F)(F)F)cc3)O[C@@]13C[C@@H]2C(=O)N3Cc1ccncc1 (stereo not given in full)	none (no result: BJeLR lethal, RecA intein inh, FBA Mtb inh, GDH-TPI counter-1)
COc1ccc2c(c1)c(=O)oc1cc(O)ccc12	none
CCOc1ccc(-c2nc(C#N)c(NC3CC3)o2)cc1	FBA Mtb inh 96 (no result: PrPC TRFRET) | Mtb FBA inh conf inactive | GDH-TPI counter-2 inactive
CCC(=O)N(C)CCc1cc2c(c(OC)c1/C=N/NC(=O)[C@H]1C[C@@H]1c1ccccc1)OCO2	none
CC(C)(c1ccc(O)cc1)c1ccc(O)c(C(=O)O)c1	FBA Mtb inh 61 (no result: BJeLR lethal, RecA intein inh) | Mtb FBA inh conf 60 | GDH-TPI counter-2 52
CCCCNC(=O)CCC(=O)Nc1ccc2nc(N3CCCCC3)cc(C)c2c1	FBA Mtb inh 78 | Mtb FBA inh conf active | GDH-TPI counter-2 145
COC(=O)[C@]12CCCCC=C1N(Cc1ccc(OC)cc1)C(=O)[C@@H]2CC(=O)NCCc1ccccc1OC	none (no result: BJeLR lethal, RecA intein inh, FBA Mtb inh, GDH-TPI counter-1)
CC(C)Nc1nc(-c2ccccc2CO)c2sccc2n1	FBA Mtb inh 74 (no result: BJeLR lethal, RecA intein inh) | Mtb FBA inh conf 77 | GDH-TPI counter-2 58
O=C1c2ccccc2NC(c2cccnc2)N1c1ccccc1F (stereo not given)	FBA Mtb inh 70.7 | Mtb FBA inh conf inactive | GDH-TPI counter-2 inactive
COc1cc(/C=N/NC(=O)c2ccc(Cl)cc2)ccc1OCC(=O)N1CC(C)OC(C)C1 (stereo not given)	none (no result: BJeLR lethal)
COc1ccccc1/C=C\C=N\NC(=O)c1ccco1	none
CC1CCC2(CCC(=O)N2C[C@@H](O)c2ccccc2)CC1 (stereo not given in full)	none (no result: BJeLR lethal, RecA intein inh, FBA Mtb inh, GDH-TPI counter-1)
